“And” between values parts separate entries of the source, which are not always exact repeats. Identical values can stand only once. Records with an inconclusive call do not appear. The source made the active and inactive calls. Unless noted, calls come from the whole dose curve.
Columns and labels:
[1] = Nuclear factor erythroid 2-related factor 2/antioxidant responsive element (Nrf2/ARE) small molecule agonists: qHTS cell viability counter screen in human keratinocytes (AID 1919968; active = well fitted curve in the direction sought with a large enough effect in the repeat runs; an effect the other way counts as inactive or inconclusive; note: nearly all actives have a fitted effect of over 55% in size)
Outline: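 In human HaCaT keratinocytes stably expressing an ARE-driven luciferase, compound exposure lasted 23 h at 37 C under 5% CO2. Viable cells are quantified with a protease-based fluorogenic reagent (CellTiter-Fluor) read 1 h after addition.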

[2] = Nuclear factor erythroid 2-related factor 2/antioxidant responsive element (Nrf2/ARE) small molecule agonists: luciferase reporter gene qHTS assay in human keratinocytes (AID 1919969); note: nearly all actives have a fitted effect of over 35% in size; note: potency is the fitted concentration of half-maximal effect
[3] = target: Gonadotropin-releasing hormone receptor (Homo sapiens) (UniProt P30968); assay: Human gonadotropin-releasing hormone receptor (GnRHR) small molecule agonists, calcium flux assay in GnRHR-HEK293 cells (AID 1920063); note: nearly all actives have a fitted effect of over 35% in size
Gonadotropin-releasing hormone receptor (Homo sapiens), sequence (P30968 whole entry, looked up): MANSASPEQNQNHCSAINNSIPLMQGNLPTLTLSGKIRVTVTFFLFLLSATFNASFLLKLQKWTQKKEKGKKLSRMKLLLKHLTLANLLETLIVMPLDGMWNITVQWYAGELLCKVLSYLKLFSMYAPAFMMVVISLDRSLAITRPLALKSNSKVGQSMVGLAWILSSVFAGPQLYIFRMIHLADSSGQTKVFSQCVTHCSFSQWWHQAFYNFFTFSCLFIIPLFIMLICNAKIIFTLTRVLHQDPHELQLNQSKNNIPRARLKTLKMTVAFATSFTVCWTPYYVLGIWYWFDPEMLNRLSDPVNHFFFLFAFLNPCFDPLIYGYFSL
Outline: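 Intracellular calcium rise is the read-out: engineered human GnRHR HEK293 cells, dye-loaded, are exposed to DMSO-dissolved compounds and fluorescence at Ex/Em 480/540 is tracked for 3 min.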

[4] = target: KiSS-1 receptor (Homo sapiens) (UniProt Q969F8); assay: Human kisspeptin (KISS1R) small molecule agonists, calcium flux assay in KISS1R-HEK293 cells (AID 1920064; active = well fitted curve in the direction sought with a large enough effect in the repeat runs; an effect the other way counts as inactive or inconclusive)
KiSS-1 receptor (Homo sapiens), sequence (Q969F8 whole entry, looked up): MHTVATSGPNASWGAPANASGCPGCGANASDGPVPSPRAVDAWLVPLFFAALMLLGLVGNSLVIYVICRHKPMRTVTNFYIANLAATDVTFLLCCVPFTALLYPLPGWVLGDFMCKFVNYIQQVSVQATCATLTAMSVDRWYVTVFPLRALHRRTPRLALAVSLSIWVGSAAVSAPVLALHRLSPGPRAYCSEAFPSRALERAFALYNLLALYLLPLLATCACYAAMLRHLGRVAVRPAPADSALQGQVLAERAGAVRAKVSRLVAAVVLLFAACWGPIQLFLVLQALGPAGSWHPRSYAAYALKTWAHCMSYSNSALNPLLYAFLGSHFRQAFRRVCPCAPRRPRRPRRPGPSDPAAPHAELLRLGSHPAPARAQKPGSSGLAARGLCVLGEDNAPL
Outline: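 Concentration-response testing used 15 concentrations in triplicate on human KISS1R-expressing HEK293 cells. Calcium-dependent fluorescence (Ex/Em 480/540) was followed kinetically for 3 min after compound transfer.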

[5] = G protein-coupled receptor (GPCR) small molecule agonists, calcium flux assay: HEK293 wild type cell line counter screen (AID 1920065)
Outline: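 Fluorescence intensity signals activation. After overnight (18 h) culture and a 1 h calcium dye load at 37 C, compounds are added by pin tool and the plate read at 480/540 nm for 3 min in 1 s steps.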

[6] = p53 small molecule agonists, cell-based qHTS assay with human liver microsomes (AID 1963577);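 note: p53 response element beta-lactamase reporter cells with liver microsomes plus NADPH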
Outline: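 In this qHTS, p53 response-element beta-lactamase cells receive test compound together with a microsome/NADPH activating system (0.5 mg/mL final each) and are incubated 16 h at 37 C before LiveBLAzer fluorescence detection.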

[7] = p53 small molecule agonists, cell-based qHTS assay with rat liver microsomes (AID 1963578)
Outline: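 Agonist mode in p53RE-bla reporter cells, with compounds co-incubated 16 h at 37 C alongside 0.5 mg/mL rat liver microsomes and 0.5 mg/mL NADPH (final), followed by a 2 h LiveBLAzer detection step.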

[8] = p53 small molecule agonists, cell-based qHTS assay with human liver microsomes: qHTS cell viability counter screen (AID 1963579); note: nearly all actives have a fitted effect of over 45% in size
Outline: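 Metabolically activated exposure: compounds, human liver microsomes and NADPH (0.5 mg/mL final apiece) were added to p53RE-bla cells seeded 5 h earlier, left 16 h at 37 C, and then assessed for viability by CellTiter-Glo luminescence.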

[9] = p53 small molecule agonists, cell-based qHTS assay with rat liver microsomes: qHTS cell viability counter screen (AID 1963580); note: nearly all actives have a fitted effect of over 45% in size
Outline: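 Counter screen for cytotoxicity under metabolic activation: rat liver microsomes and NADPH, 0.5 mg/mL final each, added with compounds to p53RE-bla HCT-116 cells; 16 h at 37 C, then ATP luminescence read.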

[10] = p53 small molecule agonists, cell-based qHTS assay: qHTS cell viability counter screen (AID 1963581); note: nearly all actives have a fitted effect of over 45% in size
Outline: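 Luminescence from CellTiter-Glo, reflecting ATP content, serves as the cytotoxicity measure; it is taken after the 2 h reporter substrate step in HCT-116 p53RE-bla cells dosed for 16 h at 37 C.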

[11] = p53 small molecule agonists, cell-based qHTS assay (AID 1963582; active = well fitted activation curve with a large enough effect in the signal ratio in the repeat runs, not every such curve was filed as active; the % refers to the signal ratio)
Outline: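 After plating, p53RE-bla cells sat 5 h in the incubator; compounds or DMSO vehicle were pinned in; a 16 h incubation at 37 C followed; FRET substrate was added and, 2 h later at RT, fluorescence was measured.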

[12] = target: 5-hydroxytryptamine receptor 2A (Homo sapiens) (UniProt P28223); assay: 5-hydroxytryptamine receptor 2A (HTR2A) small molecule antagonists, cell-based qHTS assay (AID 1963586); note: nearly all actives have a fitted effect of over 45% in size
5-hydroxytryptamine receptor 2A (Homo sapiens), sequence (P28223 whole entry, looked up): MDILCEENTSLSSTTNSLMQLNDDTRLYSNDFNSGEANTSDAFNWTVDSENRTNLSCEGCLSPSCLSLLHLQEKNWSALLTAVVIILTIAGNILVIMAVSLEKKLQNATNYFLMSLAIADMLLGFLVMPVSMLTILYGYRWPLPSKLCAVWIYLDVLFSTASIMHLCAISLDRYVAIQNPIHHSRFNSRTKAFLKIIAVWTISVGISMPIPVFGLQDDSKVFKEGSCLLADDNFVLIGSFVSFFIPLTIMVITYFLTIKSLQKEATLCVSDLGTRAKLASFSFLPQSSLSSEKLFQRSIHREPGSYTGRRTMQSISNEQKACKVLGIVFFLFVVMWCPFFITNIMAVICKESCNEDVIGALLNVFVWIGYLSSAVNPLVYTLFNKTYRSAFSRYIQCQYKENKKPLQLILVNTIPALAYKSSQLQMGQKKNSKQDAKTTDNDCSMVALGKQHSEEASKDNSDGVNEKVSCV
Outline: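 CHO cells stably expressing human HTR2A were plated for 18 h at 37 C, then loaded with calcium dye for 1 h. Compounds were preincubated 5 min at room temperature before DOI (4 nM solution) was added. Kinetic fluorescence was read for 3 min.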

[13] = target: 5-hydroxytryptamine receptor 2A (Homo sapiens) (UniProt P28223); assay: 5-hydroxytryptamine receptor 2A (HTR2A) small molecule agonists, cell-based qHTS assay (AID 1963587); note: nearly all actives have a fitted effect of over 30% in size
Outline: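 HTR2A-CHO cells, plated 18 h at 37 C/5% CO2, dye-loaded 1 h at 37 C; compounds in DMSO added by pin tool (agonist mode). Intracellular calcium flux read as kinetic fluorescence on FDSS over 2 min at 1 s intervals.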

[14] = cAMP Responsive Elements (CRE) small molecule agonists, cell-based qHTS assay (AID 1963590)
Outline: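 Compound exposure lasted 3 h at 37 C/5% CO2 in CRE-bla HEK 293T cells grown in assay medium with 10% dialyzed FBS and 25 mM HEPES. Reporter signal came from LiveBLAzer B/G FRET substrate, 2 h, room temperature.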

[15] = cAMP Responsive Elements (CRE) small molecule antagonists, cell-based qHTS assay (AID 1963591; active = well fitted inhibition curve with a large enough effect in the signal ratio in the repeat runs, not every such curve was filed as active; the % refers to the signal ratio)
Outline: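 Stimulation used NKH477 at a final 0.25 uM for 3 h in compound-treated CRE-bla HEK293T cells, seeded 18 h beforehand. Reporter activity was measured with LiveBLAzer B/G FRET substrate after 2 h at room temperature.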

[16] = target: Beta-2 adrenergic receptor (Homo sapiens) (UniProt P07550); assay: Adrenergic beta2 receptor (ADRB2) small molecule antagonists, cell-based qHTS assay (AID 1963592); note: series mostly up to about 92 µM; nearly all actives have a fitted effect of over 50% in size
Beta-2 adrenergic receptor (Homo sapiens), sequence (P07550 whole entry, looked up): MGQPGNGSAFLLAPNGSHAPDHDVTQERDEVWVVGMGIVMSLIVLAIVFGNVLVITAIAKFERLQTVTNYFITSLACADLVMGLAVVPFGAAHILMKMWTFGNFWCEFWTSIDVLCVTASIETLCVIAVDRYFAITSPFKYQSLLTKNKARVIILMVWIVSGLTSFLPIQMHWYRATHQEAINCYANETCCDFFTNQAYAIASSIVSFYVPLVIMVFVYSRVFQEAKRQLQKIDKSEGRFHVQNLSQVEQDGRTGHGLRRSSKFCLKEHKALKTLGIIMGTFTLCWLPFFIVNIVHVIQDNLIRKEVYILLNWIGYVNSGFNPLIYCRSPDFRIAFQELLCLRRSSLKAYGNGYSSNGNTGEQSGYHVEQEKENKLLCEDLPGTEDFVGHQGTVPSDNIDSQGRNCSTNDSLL
Outline: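 Assay format: CHO-ADRB2 cells, 18-20hr seeding at 37C/5% CO2, then compound plus 1nM isoproterenol agonist mix for 0.5hr RT. Homogeneous time-resolved fluorescence cAMP detection after 1hr, expressed as 665/615 nm ratio.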

[17] = target: D(2) dopamine receptor (Homo sapiens) (UniProt P14416); assay: Dopamine D2 receptor (DRD2) small molecule agonists, cell-based qHTS assay (AID 1963594); note: nearly all actives have a fitted effect of over 35% in size
D(2) dopamine receptor (Homo sapiens), sequence (P14416 whole entry, looked up): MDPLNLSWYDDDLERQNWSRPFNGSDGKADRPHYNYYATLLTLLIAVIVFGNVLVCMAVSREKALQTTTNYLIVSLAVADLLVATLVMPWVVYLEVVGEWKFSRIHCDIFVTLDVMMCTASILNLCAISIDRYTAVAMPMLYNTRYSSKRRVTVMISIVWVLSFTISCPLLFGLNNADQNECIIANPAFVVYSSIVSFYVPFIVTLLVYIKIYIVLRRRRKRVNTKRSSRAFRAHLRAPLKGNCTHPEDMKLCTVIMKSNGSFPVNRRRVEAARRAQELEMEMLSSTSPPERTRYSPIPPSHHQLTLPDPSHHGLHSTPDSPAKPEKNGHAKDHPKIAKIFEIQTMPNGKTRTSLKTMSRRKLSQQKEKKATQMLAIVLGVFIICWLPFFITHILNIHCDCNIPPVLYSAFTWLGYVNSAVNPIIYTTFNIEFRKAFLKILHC
Outline: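 HEK293 cells stably expressing DRD2 were cultured 24 h at 37 C, then given Ro20-1724 (0.1 mM final) and compounds for 10 min at room temperature. NKH477 (200nM) was then added for 30 min. cAMP was read by HTRF.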

[18] = target: Muscarinic acetylcholine receptor M1 (Homo sapiens) (UniProt P11229); assay: Cholinergic receptor muscarinic 1 (CHRM1) small molecule antagonists, cell-based qHTS assay (AID 1963588); note: nearly all actives have a fitted effect of over 40% in size
Muscarinic acetylcholine receptor M1 (Homo sapiens), sequence (P11229 whole entry, looked up): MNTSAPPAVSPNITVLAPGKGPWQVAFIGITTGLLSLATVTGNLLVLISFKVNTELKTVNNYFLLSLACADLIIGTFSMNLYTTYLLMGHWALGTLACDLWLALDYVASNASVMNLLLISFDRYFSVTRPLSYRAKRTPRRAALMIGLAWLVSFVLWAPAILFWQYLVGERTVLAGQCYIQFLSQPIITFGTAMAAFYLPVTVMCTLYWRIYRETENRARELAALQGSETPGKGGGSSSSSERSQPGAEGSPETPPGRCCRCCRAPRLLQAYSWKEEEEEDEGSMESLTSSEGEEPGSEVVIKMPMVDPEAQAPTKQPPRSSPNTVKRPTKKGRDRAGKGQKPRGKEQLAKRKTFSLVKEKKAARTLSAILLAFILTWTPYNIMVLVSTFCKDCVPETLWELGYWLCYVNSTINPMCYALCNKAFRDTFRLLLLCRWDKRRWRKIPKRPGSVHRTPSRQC
Outline: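 Compounds were tested at 15 concentrations in three independent runs. Dye-loaded CHRM1-CHO cells were exposed 5 min at room temperature before stimulation by acetylcholine added at 50nM. Intracellular calcium was read kinetically on FDSS for 3 min.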

[19] = target: Muscarinic acetylcholine receptor M1 (Homo sapiens) (UniProt P11229); assay: Cholinergic receptor muscarinic 1 (CHRM1) small molecule agonists, cell-based qHTS assay (AID 1963589); note: nearly all actives have a fitted effect of over 35% in size
Outline: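 Fluorescent calcium dye reports M1 activation in stably transfected CHO cells. Compounds, 15 concentrations, added after 1 h dye loading at 37 C; kinetic reading at 1 sec intervals.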

[20] = target: D(2) dopamine receptor (Homo sapiens) (UniProt P14416); assay: Dopamine D2 receptor (DRD2) small molecule antagonists, cell-based qHTS assay (AID 1963595; active = well fitted inhibition curve with a large enough effect in the signal ratio in the repeat runs, with a control signal flat; the % refers to the signal ratio)
Outline: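 Antagonism was scored as restored cAMP in HEK293-DRD2 cells. These cells were stimulated with 200 nM NKH477 and 12 nM quinpirole for 30 min at room temperature, in the presence of 0.1 mM Ro20-1724.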
% is set by controls: 0 for no effect and ±100 for the full control effect.

Nc1ncc([N+](=O)[O-])s1
inactive: Potency [1] | Potency [2] | Potency [3] | Potency [4] | Potency [5] | Potency [6] | Potency [7] | Potency [8] | Potency [9] | Potency [10] | Potency [11] | Potency [12] | Potency [13] | Potency [14] | Potency [15] | Potency [16] | Potency [17]

CCCN(CCC)c1c([N+](=O)[O-])cc(C(C)C)cc1[N+](=O)[O-]
active: Potency [2] 9.48 µM and 15.4 µM
inactive: Potency [1] | Potency [3] | Potency [4] | Potency [5] | Potency [6] | Potency [7] | Potency [8] | Potency [9] | Potency [10] | Potency [11] | Potency [12] | Potency [18] | Potency [19] | Potency [14] | Potency [15] | Potency [16] | Potency [17] | Potency [20]

NC(=S)c1c(Cl)cccc1Cl
inactive: Potency [1] | Potency [2] | Potency [3] | Potency [4] | Potency [5] | Potency [6] | Potency [7] | Potency [8] | Potency [9] | Potency [10] | Potency [11] | Potency [12] | Potency [13] | Potency [19] | Potency [14] | Potency [15] | Potency [17] | Potency [20]

Brc1c(Br)c(Br)c(Oc2c(Br)c(Br)c(Br)c(Br)c2Br)c(Br)c1Br
inactive: activity change, negative = cytotoxicity [1] -0.108% [at 19 µM] | activity, positive = activation [2] -3.66% [at 19 µM] | activity change [3] -0.419% [at 11.8 µM, active compounds read high] | activation [4] -2.44% [at 15.8 µM] | activation [5] 1.15% [at 11.8 µM] | activation [6] -0.0858% [at 13.5 µM] | activation [7] 0.633% [at 13.6 µM] | activity change, negative = cytotoxicity [8] 1.7% [at 13.5 µM] | activity change, negative = cytotoxicity [9] 4.17% [at 13.5 µM] | activity change, negative = cytotoxicity [10] 13.8% [at 13.5 µM] | activation [11] 0.0757% [at 13.5 µM] | activity, negative = inhibition [12] 9.26% [at 12.7 µM] | activation [13] 1.53% [at 15.9 µM] | activation [19] -0.663% [at 15.8 µM] | activity change, negative = inhibition [15] -8.08% [at 18.9 µM] | activity change, negative = inhibition [16] 1.07% [at 19 µM] | activation [17] 4.7% [at 19 µM] | activity change, negative = inhibition [20] 0.371% [at 18.9 µM]

C/C(=N\NC(=O)Nc1cc(F)cc(F)c1)c1ncccc1C(=O)O
inactive: Potency [1] | Potency [2] | Potency [3] | Potency [4] | Potency [5] | Potency [6] | Potency [7] | Potency [8] | Potency [9] | Potency [10] | Potency [11] | Potency [12] | Potency [18] | Potency [19] | Potency [14] | Potency [15] | Potency [16] | Potency [17] | Potency [20]

Oc1cc(Cl)ccc1Cl
inactive: Potency [1] | Potency [2] | Potency [3] | Potency [4] | Potency [5] | Potency [6] | Potency [7] | Potency [8] | Potency [9] | Potency [10] | Potency [11] | Potency [12] | Potency [13] | Potency [14] | Potency [15] | Potency [16] | Potency [17]

C[N+](=O)[O-]
inactive: Potency [1] | Potency [2] | Potency [3] | Potency [4] | Potency [5] | Potency [6] | Potency [7] | Potency [8] | Potency [9] | Potency [10] | Potency [11] | Potency [12] | Potency [18] | Potency [19] | Potency [14] | Potency [16] | Potency [17] | Potency [20]

Reference: PubChem BioAssay (Tox21)
